Compound activity deposited in PubChem by The Scripps Research Institute Molecular Screening Center.
An excerpt weighted towards active compounds, which were near 3.2% of everything screened.
sPLA2-III inh: Inhibits HGIII-sPLA2 liposome hydrolysis, primary screen. 0.56% of 370,000 active. Q9NZ20. QFRET BODIPY PC-A2 liposome hydrolysis, fluorescence. inhibition, % at 12.2 µM. AID 743126;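 active means inhibition above mean plus 3 SD of compounds lying within the high and low control bounds, cut at about 19% in these data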
Target sequence (Q9NZ20 whole entry, looked up): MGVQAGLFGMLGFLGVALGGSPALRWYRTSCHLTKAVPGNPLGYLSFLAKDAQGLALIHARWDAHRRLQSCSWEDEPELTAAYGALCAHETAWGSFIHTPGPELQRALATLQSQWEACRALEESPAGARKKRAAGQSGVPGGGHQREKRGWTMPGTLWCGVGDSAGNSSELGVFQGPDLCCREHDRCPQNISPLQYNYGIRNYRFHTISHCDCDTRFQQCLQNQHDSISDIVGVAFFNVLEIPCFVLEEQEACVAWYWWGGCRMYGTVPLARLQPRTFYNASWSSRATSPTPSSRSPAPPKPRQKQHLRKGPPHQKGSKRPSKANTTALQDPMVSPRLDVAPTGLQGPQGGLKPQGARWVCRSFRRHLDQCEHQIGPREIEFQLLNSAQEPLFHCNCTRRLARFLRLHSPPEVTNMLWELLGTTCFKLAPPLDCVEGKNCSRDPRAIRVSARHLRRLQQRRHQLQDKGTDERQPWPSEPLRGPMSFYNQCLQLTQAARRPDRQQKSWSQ
MsrA inhibitor: bovine MsrA inhibition; inhibition, % at 15.5 µM; 0.75% of 360,000 active; purified bovine MsrA, absorbance read-out; in the data active means inhibition above about 4.5%
MsrA act: activators of bovine methionine sulfoxide reductase A; AID 602163; purified bovine MsrA, absorbance read-out; activation, % at 10.6 µM; 0.3% of 360,000 active; in the data active means activation above about 7.5%
PG9 binder: small molecules binding HIV-1 gp120 antibody PG9 | TR-FRET gp120-PG9 antibody binding | inhibition, % at 6.7 µM | 0.43% of 360,000 active; in the data active means inhibition above about 8.5%
rCAG RNA binder: r(CAG) repeat RNA binding; inhibition, % at 3 µM; AID 651821; TO-PRO-1 dye displacement fluorescence; 1.3% of 370,000 active;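 active means inhibition above the plate cutoff, the mean of all test compounds on that plate plus 3 SD, cut at about 35% in these data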;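 further: higher means more dye released from RNA so lower well fluorescence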
Hits are given with their value.

What do the screens show for `O=C(O)C1Nc2c(O)cc(Cl)c([N+](=O)[O-])c2C2C=CCC12` (centres undefined)?
sPLA2-III inh: inactive; MsrA inhibitor: inactive; MsrA act: inactive; PG9 binder: inactive; rCAG RNA binder: 100.6

Results for Cc1nc2ccc(S(=O)(=O)NCC(=O)NCc3cccs3)cc2s1 ?
sPLA2-III inh: inactive; rCAG RNA binder: inactive

What do the screens show for `O=C(N/N=C\C=C\c1ccc2c(c1)OCO2)C1COc2cc3ccccc3cc2O1` (centres undefined)?
sPLA2-III inh: inactive; MsrA inhibitor: inactive; MsrA act: inactive; PG9 binder: inactive; rCAG RNA binder: inactive

What do the screens show for `COc1cccc2cc(C(=O)CS(=O)(=O)c3ccc(C(C)(C)C)cc3)c(=O)oc12`?
sPLA2-III inh: inactive; MsrA inhibitor: inactive; MsrA act: inactive; PG9 binder: inactive; rCAG RNA binder: 38.3

Results for C=CCN1[C@H](C)COc2cccc(N3CCCC3)c2S1(=O)=O ?
sPLA2-III inh: inactive; rCAG RNA binder: inactive

How did CCC(CO)Nc1cccc2c1S(=O)(=O)N(Cc1cn(Cc3ccc(Cl)cc3)nn1)Cc1ccccc1O2 (centres undefined) do in these assays?
sPLA2-III inh: inactive; rCAG RNA binder: inactive

How did O=C(/C=C/c1ccco1)Nc1ccc2c(c1)OCCO2 do in these assays?
sPLA2-III inh: inactive; MsrA inhibitor: 4.6; MsrA act: inactive; PG9 binder: inactive; rCAG RNA binder: inactive

Results for COc1ccc(-n2c(SCc3ccc([N+](=O)[O-])cc3)nnc2-c2ccco2)cc1 ?
sPLA2-III inh: inactive; rCAG RNA binder: inactive

What do the screens show for `COC(=O)C1CN(C2CCCC2)CCS(=O)(=O)N1Cc1cn(Cc2ccccc2)nn1` (centres undefined)?
sPLA2-III inh: inactive; rCAG RNA binder: inactive

How did Cc1oc2c(c(C)cc3oc(=O)c(CC(=O)N[C@H](C(=O)O)C(C)C)c(C)c32)c1C do in these assays?
sPLA2-III inh: inactive; MsrA inhibitor: inactive; MsrA act: inactive; PG9 binder: inactive; rCAG RNA binder: inactive

How did CN1C(=O)/C(=C/c2ccccc2OCc2ccc(F)cc2)N(C)C1=S do in these assays?
sPLA2-III inh: inactive; MsrA inhibitor: inactive; MsrA act: inactive; PG9 binder: inactive; rCAG RNA binder: inactive

What do the screens show for `O=C(N/N=C/c1ccco1)c1cccc(N2Cc3ccccc3C2)c1`?
sPLA2-III inh: inactive; MsrA inhibitor: inactive; MsrA act: inactive; PG9 binder: inactive; rCAG RNA binder: 36.7

Results for Cc1oc2c(CN(C)C)c(O)ccc2c(=O)c1-c1cscn1 ?
sPLA2-III inh: inactive; MsrA inhibitor: 4.8; MsrA act: inactive; PG9 binder: inactive; rCAG RNA binder: inactive

How did COC(=O)C1CN(CCc2ccccc2)CCS(=O)(=O)N1Cc1ccc(C(F)(F)F)cc1 (centres undefined) do in these assays?
sPLA2-III inh: inactive; rCAG RNA binder: inactive

Results for COc1cccc(NC(=O)/C=C/c2ccco2)c1 ?
sPLA2-III inh: inactive; MsrA inhibitor: 4.6; MsrA act: inactive; PG9 binder: inactive; rCAG RNA binder: inactive

How did COc1ccccc1N1CCN(C(=O)/C=C/c2c(Cl)nc3ccccn23)CC1 do in these assays?
sPLA2-III inh: inactive; MsrA inhibitor: 4.6; MsrA act: inactive; PG9 binder: inactive; rCAG RNA binder: inactive

How did CC(=O)N1CCN(c2ccc([N+](=O)[O-])cc2C#N)CC1 do in these assays?
sPLA2-III inh: inactive; MsrA inhibitor: 4.6; MsrA act: inactive; PG9 binder: inactive; rCAG RNA binder: inactive

Results for CCN1CCN(c2nc(Nc3cccc(C)c3)nc(N)c2[N+](=O)[O-])CC1 ?
sPLA2-III inh: inactive; MsrA inhibitor: inactive; MsrA act: inactive; PG9 binder: inactive; rCAG RNA binder: inactive

What do the screens show for `O=[N+]([O-])c1ccc2c(c1)N([O-])C1(CCCCC1)[N+]2=O`?
sPLA2-III inh: inactive; MsrA inhibitor: inactive; PG9 binder: inactive; rCAG RNA binder: 35.0

Results for COCCCn1c(SCC(=O)c2c(N)n(C3CC3)c(=O)[nH]c2=O)nnc1-c1ccccc1Cl ?
sPLA2-III inh: inactive; MsrA inhibitor: inactive; MsrA act: inactive; PG9 binder: inactive; rCAG RNA binder: inactive

Results for CCOC(=O)c1c(NC(C)=O)sc2c(O)c(Br)cc(Br)c12 ?
sPLA2-III inh: inactive; MsrA inhibitor: inactive; MsrA act: inactive; PG9 binder: inactive; rCAG RNA binder: 44.1

What do the screens show for `Cc1cc(/C=C(/C#N)c2cccc(Cl)c2)c(C)n1C`?
sPLA2-III inh: inactive; MsrA inhibitor: 4.6; MsrA act: inactive; PG9 binder: inactive; rCAG RNA binder: inactive

Results for O=C(CCCN1C(=O)/C(=C/c2ccc3c(c2)OCO3)SC1=S)Nc1cccc(C(=O)O)c1 ?
sPLA2-III inh: inactive; MsrA inhibitor: inactive; MsrA act: inactive; PG9 binder: inactive; rCAG RNA binder: 51

How did O=C(NCCc1c[nH]c2ccccc12)OCc1cn(-c2ccc(F)cc2)nn1 do in these assays?
sPLA2-III inh: inactive; rCAG RNA binder: inactive

How did Cc1c(C)c2c(OCC(=O)NCC(=O)NCC(=O)O)cc3c(c2oc1=O)CCC(C)(C)O3 do in these assays?
sPLA2-III inh: inactive; MsrA inhibitor: 4.5; MsrA act: inactive; PG9 binder: inactive; rCAG RNA binder: inactive

Results for O=C(CCCN1C(=O)/C(=C\c2ccccc2)SC1=S)Nc1cccc(C(=O)O)c1 ?
sPLA2-III inh: inactive; MsrA inhibitor: inactive; MsrA act: inactive; PG9 binder: inactive; rCAG RNA binder: 66

What do the screens show for `CC(Nc1cc(N2CCN(C(=O)C(C)(C)C)CC2)ccc1[N+](=O)[O-])c1ccccc1` (centres undefined)?
sPLA2-III inh: inactive; MsrA inhibitor: 10.7; MsrA act: inactive; PG9 binder: inactive; rCAG RNA binder: inactive

What do the screens show for `O=C(NCc1ccccc1)c1c[nH]c2ccc(F)cc2c1=O`?
sPLA2-III inh: inactive; MsrA inhibitor: inactive; MsrA act: inactive; PG9 binder: inactive; rCAG RNA binder: inactive

Results for COc1cc(O)c(C(CC(=O)N2CCC(C)CC2)c2ccc3c(c2)OCO3)c(OC)c1 (centres undefined) ?
sPLA2-III inh: inactive

How did O=C(O)COc1cccc(/C=C2/SC(=S)N(Cc3ccccc3)C2=O)c1 do in these assays?
sPLA2-III inh: inactive; MsrA inhibitor: inactive; MsrA act: inactive; PG9 binder: inactive; rCAG RNA binder: 52

How did COCCNC(=O)C[C@H]1CC[C@H]2[C@@H](COc3ccc(NC(=O)Nc4cccc(F)c4)cc3C(=O)N2C)O1 do in these assays?
sPLA2-III inh: inactive; rCAG RNA binder: inactive

What do the screens show for `CCCCC1=CC2=C(c3ccco3)C(=O)C(C)(OC(=O)c3ccc(OC)cc3)C(=O)C2=CN1CC(C)C` (centres undefined)?
sPLA2-III inh: inactive; MsrA inhibitor: inactive; MsrA act: inactive; PG9 binder: 37.1; rCAG RNA binder: inactive

Results for COc1ccc(N=C2S/C(=C\c3ccc(OC(C)C(=O)O)c(OC)c3)C(=O)N2CCc2c[nH]c3ccccc23)cc1 (centres undefined) ?
sPLA2-III inh: inactive; MsrA inhibitor: inactive; MsrA act: inactive; PG9 binder: inactive; rCAG RNA binder: 49

What do the screens show for `O=S(=O)(Nc1ccc(N2CCOCC2)cc1)c1cccs1`?
sPLA2-III inh: inactive; MsrA inhibitor: inactive; MsrA act: inactive; PG9 binder: inactive; rCAG RNA binder: inactive
